The text below walks through data of PubChem BioAssay (NCATS).

Experiment [1] addresses Calcium and integrin-binding protein 1 (Homo sapiens) (UniProt Q99828). Description: Primary qHTS for Identification of Calcium Integrin Binding Protein 1 (CIB1) Competitor (AID 1508620). Further: top concentration of the series differs between compounds. The settings on record: CIB1-GST / FITC-alphaIIb peptide fluorescence polarization; series mostly up to 57.7 µM. In short, it runs like this: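 Fluorescence polarization competition: GST-tagged CIB1 (1 uM final) preincubated with compound 15 min at room temperature, then FITC-labelled alphaIIb peptide (100 nM final) added. After 15 min at room temperature, polarization read at Ex 480/Em 540.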

A short description of experiment [2]: Primary qHTS for inhibitors of nuclear receptor binding SET domain protein 2 (NSD2) in an isogenic RCH-ACV NSD2 p.E1099K mutant (9B) (AID 1645876). Further: nearly all actives have a fitted effect of over 70% in size. To be noted: RCH-ACV NSD2 E1099K (9B) viability, CellTiter-Glo, 72 h; series mostly up to 44.9 µM. Background: In qHTS, concentration-response curves come from the screen itself.
The nature of experiment [3]: Primary qHTS for inhibitors of nuclear receptor binding SET domain protein 2 (NSD2) in an RCH-ACV wild type WT cells (2C) (AID 1645877). Further: nearly all actives have a fitted effect of over 70% in size. To be noted: RCH-ACV (leukaemia line) NSD2 WT (2C) viability, CellTiter-Glo, 72 h; series mostly up to 44.9 µM.

Records with an inconclusive call do not appear. Unmarked numbers belong to inactive results. Active and inactive are the calls of the source. The call rests on the fitted dose curve; in most records, active means well fitted curve in the direction sought with a large enough effect; inconclusive means small, poorly fitted or top-dose-only effect, or another doubt; inactive means no such curve, though single readings can be large; an effect the other way counts as inactive or inconclusive.
On the % scale 0 is the no-effect control and ±100 the full control effect.

Chain of Calcium and integrin-binding protein 1 (Homo sapiens) (Q99828 whole entry, looked up): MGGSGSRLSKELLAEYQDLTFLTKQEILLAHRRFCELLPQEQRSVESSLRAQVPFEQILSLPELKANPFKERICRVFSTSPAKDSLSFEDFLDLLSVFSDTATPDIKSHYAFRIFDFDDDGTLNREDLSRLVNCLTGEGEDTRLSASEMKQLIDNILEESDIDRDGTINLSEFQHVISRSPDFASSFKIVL

In the case of `CC1(C(=O)O)CC[C@]2(C(=O)OC3OC(CO)C(O)C(O)C3O)CC[C@]3(C)C(=CCC4[C@@]5(C)CC[C@H](OC6OCC(O)C(O)C6OC6OC(CO)C(O)C(O)C6O)C(C)(C)C5CC[C@]43C)C2C1` (stereo partly specified), in experiment [1], the Potency result is “inactive”. In experiment [2], the activity change, negative = viability loss is -7.26% [at 9.23 µM]. For the same compound, the activity change, negative = cell killing in experiment [3] was -0.731% [at 9.23 µM].
`C=C1C2CCC3C(CCC4[C@@]3(C)CCC[C@@]4(C)C(=O)O)(C2)[C@@H]1OC(=O)/C(C)=C\C` (stereo partly specified): the Potency entry in experiment [1], in experiment [2] and in experiment [3] was “inactive” in each case.
Consider `CC1=C2C(=O)C=C(CO[C@@H]3O[C@H](CO)[C@@H](O)[C@H](O)[C@H]3O)[C@@H]2[C@H]2OC(=O)[C@H](C)[C@@H]2[C@@H](O)C1`, for which the Potency result in experiment [1] and in experiment [2] was “inactive” each time.
Take `C=CC(C)(O)CCC1C(C)(O)CCC2C(C)(C)CCCC21C` (stereo unspecified): the Potency result in experiment [1] and in experiment [2] was “inactive” in each case.
Take `C=C1CCC2C(C)(C(=O)OC)CCCC2(C)C1CCC1=CCOC1=O` (stereo unspecified): the Potency result in experiment [1] and in experiment [2] was “inactive” throughout.
On to `CC1(C(=O)O)CCCC2(C)C3CC4C5CC3(CCC12)CC45C` (stereo unspecified), for which the Potency entry in experiment [1], in experiment [2] and in experiment [3] was “inactive” each time.
As for `CC(=O)O[C@H]1[C@H](O[C@H]2CC[C@]34C[C@]35CC[C@]3(C)[C@@H]([C@@]6(C)CC[C@@H](C(C)(C)O)O6)[C@@H](O)C[C@@]3(C)[C@@H]5C[C@H](O[C@@H]3O[C@H](CO)[C@@H](O)[C@H](O)[C@H]3O)[C@H]4C2(C)C)OC[C@@H](OC(C)=O)[C@@H]1O`, the Potency entry in experiment [1], in experiment [2] and in experiment [3] was “inactive” each time.
Turning to `CC(C)(O)C1OC1C1=CC(=O)C2(C)OC2C1O` (stereo unspecified), the Potency entry in experiment [1] and in experiment [2] was “inactive” throughout.
For `CC(=O)OC1(C)CC(O)C2(O)C=COC(OC3OC(CO)C(O)C(O)C3O)C12` (stereo unspecified), the Potency result in experiment [1], in experiment [2] and in experiment [3] was “inactive” in each case.
`C[C@]1(OC(=O)/C=C/c2ccc(O)cc2)C[C@@H](O)[C@]2(O)C=CO[C@@H](O[C@@H]3O[C@H](CO)[C@@H](O)[C@H](O)[C@H]3O)C12` (stereo partly specified): the Potency result in experiment [1], in experiment [2] and in experiment [3] was “inactive” each time.
Regarding `C=C1C(O)CCC2(C)CC3(OC)OC(=O)C(C)=C3CC12` (stereo unspecified), the Potency entry in experiment [1] and in experiment [2] was “inactive” each time.
`CCC(C)C1NC(=O)C2C(C)CCN2C(=O)C(CC(O)CO)OC(=O)CCNC(=O)C(C)N(C)C(=O)C(C(C)C)N(C)C1=O` (stereo unspecified): the Potency entry in experiment [1] and in experiment [2] was “inactive” in each case.
`C/C=C/C1OC2=C(C(=O)OC2(C)O)C(O)C1O` (stereo unspecified): the Potency entry in experiment [1], in experiment [2] and in experiment [3] was “inactive” in each case.
As for `COc1cc2c(cc1OC)N1C(=O)C[C@@]34C=CC[N@+]5([O-])CC[C@H]2[C@H](CC3)[C@@]145`, the Potency result in experiment [1], in experiment [2] and in experiment [3] was “inactive” throughout.
